From PubChem BioAssay AID1159580 (chemical genetic matrix, 2015)
Among all 5,500 compounds or so, about 2,000 (36%) were called active. Roughly 18% stayed inconclusive and do not appear here. Rule as the data show it: active = normalized growth mostly below about 0.91 (no sharp cut-off); inconclusive = no clear call, values can overlap the other calls; inactive = mostly above about 0.92. The list shows a part of the results.

Assay: chemical genetic growth profiling, strain panel (AID 1159580);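 also: tested at 20 µM; growth read once vehicle control cultures reached saturation at 30 °C; 1 = growth at the plate median or of vehicle wells; lower values mean less growth of the strain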
Details: growth OD

Measured: normalized growth

CN1C(CC(=O)c2ccccc2)CCCC1CC(O)c1ccccc1 (configuration not stated)
inactive: S. cerevisiae deletion strains, locus YJR075W, strain HOC1, active compounds read low 0.998 | S. cerevisiae deletion strains, locus YKL009W, strain mrt4, active compounds read low 0.994 | S. cerevisiae deletion strains, locus YKL068W, active compounds read low 0.994 | S. cerevisiae deletion strains, locus YKL085W, strain MDH1 (second series), active compounds read low 0.989 | S. cerevisiae deletion strains, locus YKL085W, strain MDH1, active compounds read low 0.989 | S. cerevisiae deletion strains, locus YKL160W, strain elf1, active compounds read low 1 | S. cerevisiae deletion strains, locus YKL190W, strain CNB1, active compounds read low 1.01 | S. cerevisiae deletion strains, locus YKR001C, strain vps1, active compounds read low 1 | S. cerevisiae deletion strains, locus YKR026C, strain gcn3, active compounds read low 0.977 | S. cerevisiae deletion strains, locus YKR091W, strain srl3, active compounds read low 0.975 | S. cerevisiae deletion strains, locus YLL001W, strain dnm1, active compounds read low 0.967 | S. cerevisiae deletion strains, locus YLL026W, active compounds read low 0.98 | S. cerevisiae deletion strains, locus YLL041C, strain sdh2, active compounds read low 0.982 | S. cerevisiae deletion strains, locus YLR027C, strain aat2, active compounds read low 0.965 | S. cerevisiae deletion strains, locus YLR039C, strain RIC1, active compounds read low 1.04 | S. cerevisiae deletion strains, locus YLR058C, strain SHM2, active compounds read low 1.01 | S. cerevisiae deletion strains, locus YLR102C, strain apc9, active compounds read low 0.983 | S. cerevisiae deletion strains, locus YLR113W, strain HOG1, active compounds read low 0.984 | S. cerevisiae deletion strains, locus YLR221C, strain rsa3, active compounds read low 0.99 | S. cerevisiae deletion strains, locus YLR258W, strain gsy2, active compounds read low 0.983 | S. cerevisiae deletion strains, locus YLR262C, strain YPT6 (second series), active compounds read low 0.909 | S. cerevisiae deletion strains, locus YLR262C, strain YPT6, active compounds read low 1.06 | S. cerevisiae deletion strains, locus YLR268W, strain sec22, active compounds read low 0.928 | S. cerevisiae deletion strains, locus YLR320W, strain mms22, active compounds read low 0.979 | S. cerevisiae deletion strains, locus YLR330W, strain CHS5, active compounds read low 1 | S. cerevisiae deletion strains, locus YLR342W, strain FKS1 (second series), active compounds read low 1.03 | S. cerevisiae deletion strains, locus YLR342W, strain FKS1, active compounds read low 0.966 | S. cerevisiae deletion strains, locus YLR357W, strain rsc2, active compounds read low 0.967 | S. cerevisiae deletion strains, locus YLR370C, strain arc18, active compounds read low 0.962 | S. cerevisiae deletion strains, locus YLR371W, strain rom2, active compounds read low 0.984 | S. cerevisiae deletion strains, locus YLR384C, strain iki3, active compounds read low 0.974 | S. cerevisiae deletion strains, locus YLR418C, strain cdc73, active compounds read low 0.957 | S. cerevisiae deletion strains, locus YML016C, strain PPZ1, active compounds read low 1.01 | S. cerevisiae deletion strains, locus YML032C, strain rad52, active compounds read low 0.973 | S. cerevisiae deletion strains, locus YML120C, strain ndi1, active compounds read low 0.977 | S. cerevisiae deletion strains, locus YML124C, strain tub3, active compounds read low 0.988 | S. cerevisiae deletion strains, locus YMR058W, strain fet3, active compounds read low 0.969 | S. cerevisiae deletion strains, locus YMR078C, strain ctf18, active compounds read low 0.991 | S. cerevisiae deletion strains, locus YMR125W, strain sto1, active compounds read low 0.951 | S. cerevisiae deletion strains, locus YMR129W, active compounds read low 0.976 | S. cerevisiae deletion strains, locus YMR205C, strain PFK2, active compounds read low 0.971 | S. cerevisiae deletion strains, locus YMR223W, strain ubp8, active compounds read low 0.993 | S. cerevisiae deletion strains, locus YMR231W, strain pep5, active compounds read low 0.987 | S. cerevisiae deletion strains, locus YMR263W, strain SAP30, active compounds read low 1.01 | S. cerevisiae deletion strains, locus YMR307W, strain GAS1, active compounds read low 1.08 | S. cerevisiae deletion strains, locus YNL067W, strain RPL9B, active compounds read low 0.986 | S. cerevisiae deletion strains, locus YNL071W, strain lat1, active compounds read low 0.975 | S. cerevisiae deletion strains, locus YNL128W, strain TEP1, active compounds read low 1.01 | S. cerevisiae deletion strains, locus YNL153C, strain GIM3, active compounds read low 0.988 | S. cerevisiae deletion strains, locus YNL183C, strain NPR1, active compounds read low 0.924 | S. cerevisiae deletion strains, locus YNL209W, strain ssb2, active compounds read low 0.981 | S. cerevisiae deletion strains, locus YNL233W, strain BNI4, active compounds read low 0.994 | S. cerevisiae deletion strains, locus YNL248C, strain rpa49, active compounds read low 1.01 | S. cerevisiae deletion strains, locus YNL250W, strain rad50, active compounds read low 0.981 | S. cerevisiae deletion strains, locus YNL271C, strain bni1, active compounds read low 0.984 | S. cerevisiae deletion strains, locus YNL298W, strain CLA4, active compounds read low 0.98 | S. cerevisiae deletion strains, locus YNL307C, strain MCK1, active compounds read low 0.992 | S. cerevisiae deletion strains, locus YNL322C, strain KRE1 (second series), active compounds read low 0.985 | S. cerevisiae deletion strains, locus YNL322C, strain KRE1, active compounds read low 1.01 | S. cerevisiae deletion strains, locus YNR049C, strain mso1, active compounds read low 0.973 | S. cerevisiae deletion strains, locus YNR052C, strain pop2, active compounds read low 0.99 | S. cerevisiae deletion strains, locus YOL006C, strain TOP1, active compounds read low 0.939 | S. cerevisiae deletion strains, locus YOL012C, strain htz1 0.951 | S. cerevisiae deletion strains, locus YOL147C, strain pex11, active compounds read low 0.991 | S. cerevisiae deletion strains, locus YOR001W, strain rrp6, active compounds read low 0.997 | S. cerevisiae deletion strains, locus YOR061W, strain CKA2, active compounds read low 1.02 | S. cerevisiae deletion strains, locus YOR069W, strain VPS5, active compounds read low 1.01 | S. cerevisiae deletion strains, locus YOR070C, strain gyp1, active compounds read low 0.971 | S. cerevisiae deletion strains, locus YOR080W, strain dia2, active compounds read low 0.988 | S. cerevisiae deletion strains, locus YOR083W, strain WHI5, active compounds read low 1.01 | S. cerevisiae deletion strains, locus YOR106W, strain vam3, active compounds read low 1 | S. cerevisiae deletion strains, locus YOR136W, strain idh2, active compounds read low 0.993 | S. cerevisiae deletion strains, locus YOR144C, strain elg1, active compounds read low 0.993 | S. cerevisiae deletion strains, locus YOR184W, strain ser1, active compounds read low 0.988 | S. cerevisiae deletion strains, locus YOR231W, strain MKK1, active compounds read low 0.978 | S. cerevisiae deletion strains, locus YOR265W, strain rbl2, active compounds read low 0.973 | S. cerevisiae deletion strains, locus YOR270C, strain vph1, active compounds read low 0.917 | S. cerevisiae deletion strains, locus YOR290C, strain snf2, active compounds read low 0.951 | S. cerevisiae deletion strains, locus YOR316C, strain cot1, active compounds read low 0.99 | S. cerevisiae deletion strains, locus YPL051W, strain arl3, active compounds read low 0.998 | S. cerevisiae deletion strains, locus YPL055C, strain LGE1, active compounds read low 1.01 | S. cerevisiae deletion strains, locus YPL078C, strain atp4, active compounds read low 0.991 | S. cerevisiae deletion strains, locus YPL106C, strain sse1, active compounds read low 0.954 | S. cerevisiae deletion strains, locus YPL240C, strain hsp82, active compounds read low 0.998 | S. cerevisiae deletion strains, locus YPL241C, strain CIN2, active compounds read low 1.01 | S. cerevisiae deletion strains, locus YPL256C, strain CLN2, active compounds read low 0.938 | S. cerevisiae deletion strains, locus YPR119W, strain clb2, active compounds read low 0.992 | S. cerevisiae deletion strains, locus YPR141C, strain kar3, active compounds read low 0.992 | S. cerevisiae deletion strains, locus YPR163C, strain tif3, active compounds read low 0.981 | S. cerevisiae deletion strains, locus YPR167C, strain met16, active compounds read low 0.997 | S. cerevisiae deletion strains, strain wtn01, active compounds read low 0.954 | S. cerevisiae strains, strain wild type, active compounds read low 1.01
